Among all 310,000 compounds or so, about 2,200 (0.71%) showed an effect of 50% or more. Effects have a minus sign here. The entries come from a sample that favours strong results as a whole.

The experiment deals with human ether-à-go-go-related gene (hERG) potassium channel (human, UniProt Q12809). Description: primary screen, population patch clamp on CHO cells stably expressing hERG; higher = less effect of the substance.
human ether-à-go-go-related gene (hERG) potassium channel, sequence (Q12809 whole entry, looked up): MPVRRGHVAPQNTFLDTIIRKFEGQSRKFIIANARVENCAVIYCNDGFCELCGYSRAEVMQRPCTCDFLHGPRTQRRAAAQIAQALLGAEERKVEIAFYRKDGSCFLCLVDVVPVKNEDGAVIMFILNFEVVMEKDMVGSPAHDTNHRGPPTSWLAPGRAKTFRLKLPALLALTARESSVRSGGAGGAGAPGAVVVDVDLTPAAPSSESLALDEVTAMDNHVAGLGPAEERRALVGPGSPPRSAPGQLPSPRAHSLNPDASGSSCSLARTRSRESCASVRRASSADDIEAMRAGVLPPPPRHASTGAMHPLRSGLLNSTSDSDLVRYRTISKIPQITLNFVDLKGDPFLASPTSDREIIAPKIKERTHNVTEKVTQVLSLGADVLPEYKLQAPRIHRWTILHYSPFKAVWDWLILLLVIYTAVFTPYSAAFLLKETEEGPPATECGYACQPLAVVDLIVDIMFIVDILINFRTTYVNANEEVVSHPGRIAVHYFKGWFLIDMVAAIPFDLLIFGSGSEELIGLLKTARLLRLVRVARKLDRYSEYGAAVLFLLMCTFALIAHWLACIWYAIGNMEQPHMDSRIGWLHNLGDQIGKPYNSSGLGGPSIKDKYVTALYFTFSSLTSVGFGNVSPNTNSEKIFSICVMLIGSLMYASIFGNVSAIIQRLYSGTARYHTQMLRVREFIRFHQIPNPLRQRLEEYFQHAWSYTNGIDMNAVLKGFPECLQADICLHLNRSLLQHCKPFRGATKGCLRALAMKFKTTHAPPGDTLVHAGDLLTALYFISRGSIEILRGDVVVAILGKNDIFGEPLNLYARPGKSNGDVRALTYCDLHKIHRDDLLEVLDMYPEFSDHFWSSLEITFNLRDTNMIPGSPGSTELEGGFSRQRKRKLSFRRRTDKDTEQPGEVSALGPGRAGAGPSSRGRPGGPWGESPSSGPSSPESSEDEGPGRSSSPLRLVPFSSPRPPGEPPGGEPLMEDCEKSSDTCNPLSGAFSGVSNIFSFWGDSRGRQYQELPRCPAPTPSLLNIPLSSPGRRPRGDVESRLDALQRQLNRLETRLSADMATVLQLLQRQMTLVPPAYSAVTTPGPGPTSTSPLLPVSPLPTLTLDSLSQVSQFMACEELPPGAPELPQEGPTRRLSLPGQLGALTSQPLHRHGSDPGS
`O=c1[nH]c(CN2CCOCC2)nc2cc(Cl)ccc12`: the “hERG current change (%, negative = inhibition) at 1uM” value is 4.78%.

Consider `Cc1cccc(Cn2c(N3CCN(CCO)CC3)nc3c2c(=O)[nH]c(=O)n3C)c1`, for which the “hERG current change (%, negative = inhibition) at 1uM” value is 7.07%.

As for `CCOc1ccccc1C(=O)NC1CCN(CC(=O)Nc2cc(OC)ccc2OC)CC1`, the “hERG current change (%, negative = inhibition) at 1uM” value was determined as -25.6%.

In the case of `O=C(CN(c1ccc([N+](=O)[O-])cc1)S(=O)(=O)c1ccccc1)N1CCCCC1`, the “hERG current change (%, negative = inhibition) at 1uM” value turned out to be -0.85%.

In the case of `COc1ccc(NC(=O)Cn2nnc(C(=O)NCCc3ccc(OC)c(OC)c3)c2N)c(OC)c1`, the “hERG current change (%, negative = inhibition) at 1uM” value is -1.5%.

With `Fc1ccc(Cn2nnnc2C(c2cccs2)N2CCN(C3CCCCC3)CC2)cc1` (stereo not shown), the “hERG current change (%, negative = inhibition) at 1uM” value was -51.6%.

In the case of `CC(=O)Nc1ccc(N/C(N)=N/c2nc(C)cc(C)n2)cc1`, the “hERG current change (%, negative = inhibition) at 1uM” value is on record as 8.5%.

As for `CCCCCn1c(=N)n(CC(O)COc2ccccc2OC)c2ccccc21` (stereo not shown), the “hERG current change (%, negative = inhibition) at 1uM” value is reported as -82.8%.

In the case of `Cc1cccn2c(=O)c3cc(S(=O)(=O)c4ccccc4)c(=N)n(CC4CCCO4)c3nc12` (stereo not shown), the “hERG current change (%, negative = inhibition) at 1uM” value is 7.88%.

With `COc1ccccc1N1CCN(S(=O)(=O)c2c(C)sc3ncn(CC(=O)NCCN(C)C)c(=O)c23)CC1`, the “hERG current change (%, negative = inhibition) at 1uM” value turned out to be 10.8%.

As for `O=C(CN1CCOCC1)NCC(=O)Nc1ccc(Br)cc1C(=O)c1ccccc1`, the “hERG current change (%, negative = inhibition) at 1uM” value was found to be -20%.

As for `C1CCN(c2nc(N3CCCCC3)nc(N3CCNCC3)n2)CC1`, the “hERG current change (%, negative = inhibition) at 1uM” value is recorded as 2.68%.

In the case of `OCCC1CN(Cc2cnc(-c3ccccc3)s2)CCN1Cc1ccccc1` (stereo not shown), the “hERG current change (%, negative = inhibition) at 1uM” value is given as 1.93%.

With `CCn1ccc(C(=O)NC2CCCC2)n1`, the “hERG current change (%, negative = inhibition) at 1uM” value was determined as 8.64%.

Regarding `O=C(O)c1ccccc1NS(=O)(=O)c1ccccc1C(F)(F)F`, the “hERG current change (%, negative = inhibition) at 1uM” value is listed as 5.14%.

Regarding `Cc1cc2nc(-c3ccc(SCc4ccc(C(=O)O)cc4)nc3)[nH]c2cc1C`, the “hERG current change (%, negative = inhibition) at 1uM” value was 14.5%.

As to `Cc1ccc(-n2c(-c3ccc(Br)cc3)c[n+]3c2CCc2ccc4cccnc4c2-3)cc1.[Br-]`, the “hERG current change (%, negative = inhibition) at 1uM” value is on record as -86.6%.

Turning to `O=C(NCC(=O)N1CCN(c2ccccc2)CC1)c1ccc(Br)o1`, the “hERG current change (%, negative = inhibition) at 1uM” value is -7.83%.

Turning to `Cc1ccc(C)c(-n2ccnc2SCC(=O)O)c1`, the “hERG current change (%, negative = inhibition) at 1uM” value was determined as 14.4%.

For `CCOc1ccc(N(CC(=O)NCc2ccccc2)S(=O)(=O)c2ccc(C)cc2)cc1`, the “hERG current change (%, negative = inhibition) at 1uM” value worked out at 6.54%.

For the compound `O=C(O)C(=O)O.O=C(c1ccccc1)c1ccc(OCCCN2CCCC2)cc1`, the “hERG current change (%, negative = inhibition) at 1uM” value is -29.9%.

`CC(Nc1nc(N2CCN(S(C)(=O)=O)CC2)nc2ccccc12)c1ccccc1` (stereo not shown): the “hERG current change (%, negative = inhibition) at 1uM” value is on record as -14%.

On to `CCn1c(=N)n(CC(O)c2ccco2)c2ccccc21.Cl` (stereo not shown), for which the “hERG current change (%, negative = inhibition) at 1uM” value is listed as -7.63%.

As for `c1ccc(CC(Nc2ccccn2)c2ccccc2)cc1` (stereo not shown), the “hERG current change (%, negative = inhibition) at 1uM” value was found to be -10.6%.

For `CCCCN(CCCC)CCNC(=O)CN1C(=O)CSc2ccc(S(=O)(=O)N3CCCCC3)cc21`, the “hERG current change (%, negative = inhibition) at 1uM” value was -51.7%.

Turning to `CC(=O)Nc1ccc(NC(=O)C(C)OC(=O)CCC(=O)c2ccc(F)cc2)cc1` (stereo not shown), the “hERG current change (%, negative = inhibition) at 1uM” value was 8.41%.

Turning to `O=C(NC1CCN(Cc2ccccc2)CC1)C1CCN(S(=O)(=O)c2ccc(Cl)cc2)CC1`, the “hERG current change (%, negative = inhibition) at 1uM” value was determined as -16.9%.

With `CCN(CC)c1ccc(/C=C2\C(=O)NC(=S)N(C)C2=O)o1`, the “hERG current change (%, negative = inhibition) at 1uM” value is 7.14%.

As to `CC(C)(C)NCc1cc2ccccc2[nH]c1=O`, the “hERG current change (%, negative = inhibition) at 1uM” value was 8.1%.

Consider `COc1ccc(C(=O)NC2CC2)cc1OC1CCN(Cc2ccccc2)CC1`, for which the “hERG current change (%, negative = inhibition) at 1uM” value is -82.9%.

Take `COCCNC(=O)c1c[nH]n2c(=O)cc(C3CCN(C(=O)OC(C)(C)C)CC3)nc12`: the “hERG current change (%, negative = inhibition) at 1uM” value is given as 9.37%.

Turning to `CC1CCCCC12NC(=O)N(CC(=O)Nc1ccc(N3CCOCC3)cc1)C2=O` (stereo not shown), the “hERG current change (%, negative = inhibition) at 1uM” value is 4.35%.

`Cl.N=c1n(CCN2CCCCC2)c2ccccc2n1CC(O)c1ccco1` (stereo not shown): the “hERG current change (%, negative = inhibition) at 1uM” value is given as -4.15%.

In the case of `Cn1c(CN2CCCCC2)nc2cc([N+](=O)[O-])ccc21`, the “hERG current change (%, negative = inhibition) at 1uM” value is given as -2.57%.

On to `OC(CNCC1(N2CCCCC2)CCCCC1)COc1ccc(Cl)cc1Cl` (stereo not shown), for which the “hERG current change (%, negative = inhibition) at 1uM” value is listed as -74.2%.

As to `Cc1c(CCC(=O)N2CCC[C@H]2C(=O)O)c(=O)oc2c(C)c3oc4c(c3cc12)CCCC4`, the “hERG current change (%, negative = inhibition) at 1uM” value was found to be 21.1%.

Consider `Cc1[nH]c2ccccc2c1C(=O)CSc1nc2cc(S(=O)(=O)N3CCCCC3)ccc2o1`, for which the “hERG current change (%, negative = inhibition) at 1uM” value came out at 9.62%.

As to `COC(=O)CSC(C(=O)Nc1ccc(C)c(C)c1)c1ccccc1` (stereo not shown), the “hERG current change (%, negative = inhibition) at 1uM” value was -4.33%.

With `COc1cc(NC(=O)CN2CCN(Cc3ccc4c(c3)OCO4)CC2)cc(OC)c1.O=C(O)C(=O)O`, the “hERG current change (%, negative = inhibition) at 1uM” value stood at -9.16%.

On to `Cl.c1ccc(CN2C3=NCCCN3c3ccccc32)cc1`, for which the “hERG current change (%, negative = inhibition) at 1uM” value is reported as -29%.

With `Cl.OC(COc1ccc(Cl)cc1)CN1CCCCC1` (stereo not shown), the “hERG current change (%, negative = inhibition) at 1uM” value is given as -29.8%.

In the case of `COc1ccc2c(C=O)c[nH]c2c1`, the “hERG current change (%, negative = inhibition) at 1uM” value is 6.81%.

In the case of `CN1CCC(=O)N([C@H](CSc2ccc(Br)cc2)c2ccccc2)CC1`, the “hERG current change (%, negative = inhibition) at 1uM” value was -89.8%.

On to `N=c1c2c(-c3ccccc3)c(-c3ccccc3)oc2ncn1CCCN1CCOCC1`, for which the “hERG current change (%, negative = inhibition) at 1uM” value is reported as -84.5%.

Consider `Cc1c(Cl)cccc1Nc1nc(N)nc(CSC(=S)N2CCOCC2)n1`, for which the “hERG current change (%, negative = inhibition) at 1uM” value was 8.31%.

For `COc1ccccc1NCC(=O)N/N=C/c1cccnc1`, the “hERG current change (%, negative = inhibition) at 1uM” value is recorded as 4.49%.

Source of the values: paper PMC4336329 (PLoS ONE, 2015).
